Test results reported in article PMC5515408, “Sequence-specific DNA binding by MYC/MAX to low-affinity non-E-box motifs”.
Whole data set: some 4,500 sequences, median “log2 normalized fluorescence” near -0.34, cut for the highest 2% near 3.3. This excerpt belongs to a sample that is enriched for the highest values.

The sequences below were run against MAX:MAX (p21) (human, UniProt P61244-2 1-151) (assay: protein-binding microarray (anti-MAX antibody); PBM: 15 mM Tris-HCl pH 7.5, 100 mM KCl, 0.075% NP40, 7.5 mM beta-mercaptoethanol, 375 ng/ul BSA, 8 ng/ul poly(dA-dT):(dA-dT), 550 ng complex, 60 min, room tempe; high values mean tight binding). Settings: protein: recombinant; tags: 6xHis; chain copies: 2; label: 3' end of printed strand (linker) attached to glass slide; dsDNA, one strand shown.
In short: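 Recombinant His-tagged human MYC:MAX or MAX:MAX dimers (550 ng, expressed in E. coli) were incubated for 60 min at room temperature in Tris-KCl buffer, pH 7.5, with NP40, BSA and poly(dA-dT) competitor. The custom Agilent glass array held ~5000 unique 12-nt sequences, each spotted in triplicate and made double-stranded by primer extension. Bound protein was detected with anti-MAX and secondary antibodies and scanned at 543 nm. Binding is reported as log2 normalized fluorescence.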

Sequence of MAX:MAX (p21) (P61244 other isoform, or with tags, fused parts or gaps): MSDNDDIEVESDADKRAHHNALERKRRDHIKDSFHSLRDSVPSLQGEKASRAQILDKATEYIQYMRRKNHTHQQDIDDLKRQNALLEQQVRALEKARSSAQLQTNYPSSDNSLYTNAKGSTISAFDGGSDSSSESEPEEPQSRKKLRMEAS

Sequence	binding signal
CCGGCTGACAACACGTATTAATAGCTAAGATTACTATATCGACG	0.856 log2 normalized fluorescence
CCGGCTGATACATAGTATTAATAGCTAAGATTACTATATCGACG	-0.533 log2 normalized fluorescence
CCGGCCGACACGTGATATTAATAGCTAAGATTACTATATCGACG	3.43 log2 normalized fluorescence
CCGGCTACTACGTGGTATTAATAGCTAAGATTACTATATCGACG	1.83 log2 normalized fluorescence
CCGGCTGACGATCTGTATTAATAGCTAAGATTACTATATCGACG	-0.62 log2 normalized fluorescence
CCGGCTGAGTGGATGTATTAATAGCTAAGATTACTATATCGACG	0.0423 log2 normalized fluorescence
CCGGCTTAGACGTGGTATTAATAGCTAAGATTACTATATCGACG	1.04 log2 normalized fluorescence
CCGGCTGACAGACCGTATTAATAGCTAAGATTACTATATCGACG	0.179 log2 normalized fluorescence
CCGGCTGACACTACGTATTAATAGCTAAGATTACTATATCGACG	-0.11 log2 normalized fluorescence
CCGGCTGACACGTGCAATTAATAGCTAAGATTACTATATCGACG	3.47 log2 normalized fluorescence
CCGGCAGACACGTGGTGTTAATAGCTAAGATTACTATATCGACG	3.28 log2 normalized fluorescence
CCGGCTGAGGTGGTGTATTAATAGCTAAGATTACTATATCGACG	-0.0636 log2 normalized fluorescence
CCGGCTGAAGGCGCGTATTAATAGCTAAGATTACTATATCGACG	-0.33 log2 normalized fluorescence
CCGGCTGAGTCGAGGTATTAATAGCTAAGATTACTATATCGACG	-0.576 log2 normalized fluorescence
CCGGCTGACCCAACGTATTAATAGCTAAGATTACTATATCGACG	-0.297 log2 normalized fluorescence
CCGGCCTACACGTGGTATTAATAGCTAAGATTACTATATCGACG	3.31 log2 normalized fluorescence
CCGGCTGACATAGCGTATTAATAGCTAAGATTACTATATCGACG	-0.366 log2 normalized fluorescence
CCGGCTGCCTCGTGGTATTAATAGCTAAGATTACTATATCGACG	3.36 log2 normalized fluorescence
CCGGCTGGCACGTGGCATTAATAGCTAAGATTACTATATCGACG	3.03 log2 normalized fluorescence
CCGGCTGATAGGAGGTATTAATAGCTAAGATTACTATATCGACG	-0.743 log2 normalized fluorescence
CCGGCTGACACGTGGCGTTAATAGCTAAGATTACTATATCGACG	3.2 log2 normalized fluorescence
CCGGCTGACACGTGCTCTTAATAGCTAAGATTACTATATCGACG	3.24 log2 normalized fluorescence
CCGGCTGACACGTGAGGTTAATAGCTAAGATTACTATATCGACG	3.37 log2 normalized fluorescence
CCGGCTGACGTGTCGTATTAATAGCTAAGATTACTATATCGACG	1.07 log2 normalized fluorescence
CCGGCTAGCACGTGGCATTAATAGCTAAGATTACTATATCGACG	3.24 log2 normalized fluorescence
CCGGCCGACACGTGGTATTAATAGCTAAGATTACTATATCGACG	3.12 log2 normalized fluorescence
CCGGCTGATTGGATGTATTAATAGCTAAGATTACTATATCGACG	-0.659 log2 normalized fluorescence
CCGGCTGACATGTGGCCTTAATAGCTAAGATTACTATATCGACG	2.99 log2 normalized fluorescence

Sequence	binding signal
CCGGCGGCCACGTGGTATTAATAGCTAAGATTACTATATCGACG	3.16 log2 normalized fluorescence
CCGGCAGGCACGTGGTATTAATAGCTAAGATTACTATATCGACG	3.21 log2 normalized fluorescence
CCGGCTGGCACGTGGTTTTAATAGCTAAGATTACTATATCGACG	3.33 log2 normalized fluorescence
CCGGCTGACACGTGCCTTTAATAGCTAAGATTACTATATCGACG	3.18 log2 normalized fluorescence
CCGGCGATCACGTGGTATTAATAGCTAAGATTACTATATCGACG	3.19 log2 normalized fluorescence
CCGGCAAGCACGTGGTATTAATAGCTAAGATTACTATATCGACG	3.27 log2 normalized fluorescence
CCGGCACGCACGTGGTATTAATAGCTAAGATTACTATATCGACG	3.29 log2 normalized fluorescence
CCGGCTGATCGCACGTATTAATAGCTAAGATTACTATATCGACG	0.308 log2 normalized fluorescence
CCGGCGGACACGAGGTATTAATAGCTAAGATTACTATATCGACG	3.32 log2 normalized fluorescence
CCGGCTGATGTTTTGTATTAATAGCTAAGATTACTATATCGACG	-0.281 log2 normalized fluorescence
CCGGCCGACACGTGGGCTTAATAGCTAAGATTACTATATCGACG	3.29 log2 normalized fluorescence
CCGGCTTACACGTGGTATTAATAGCTAAGATTACTATATCGACG	3.3 log2 normalized fluorescence
CCGGCGCACACGTGCTATTAATAGCTAAGATTACTATATCGACG	3.04 log2 normalized fluorescence
CCGGCTGACCGTGTGTATTAATAGCTAAGATTACTATATCGACG	1.49 log2 normalized fluorescence
CCGGCTTGCACGTGGTATTAATAGCTAAGATTACTATATCGACG	3.31 log2 normalized fluorescence
CCGGCTGACACGTGTGTTTAATAGCTAAGATTACTATATCGACG	3.37 log2 normalized fluorescence
CCGGCATTCACGTGGTATTAATAGCTAAGATTACTATATCGACG	3.26 log2 normalized fluorescence
CCGGCGTCCACGTGGTATTAATAGCTAAGATTACTATATCGACG	3.64 log2 normalized fluorescence
CCGGCTGACACGGCTTATTAATAGCTAAGATTACTATATCGACG	0.66 log2 normalized fluorescence
CCGGCTGAACGCCTGTATTAATAGCTAAGATTACTATATCGACG	0.727 log2 normalized fluorescence
CCGGCTGACACGTGTGCTTAATAGCTAAGATTACTATATCGACG	3.4 log2 normalized fluorescence
CCGGCTGAGAGCCTGTATTAATAGCTAAGATTACTATATCGACG	-0.287 log2 normalized fluorescence
CCGGCTGACACGTCGAATTAATAGCTAAGATTACTATATCGACG	1.45 log2 normalized fluorescence
CCGGCTGAGGCGCAGTATTAATAGCTAAGATTACTATATCGACG	-0.509 log2 normalized fluorescence
CCGGCACTCACGTGGTATTAATAGCTAAGATTACTATATCGACG	3.13 log2 normalized fluorescence
CCGGCTCACACGTCGTATTAATAGCTAAGATTACTATATCGACG	2.63 log2 normalized fluorescence
CCGGCTCATACGTGGAATTAATAGCTAAGATTACTATATCGACG	1.28 log2 normalized fluorescence
